Marburg entry inh – Marburg virus entry inhibition; Marburg virus pseudotyped entry inhibition, cell reporter; Potency, µM (top dose mostly 37.8 µM), usual class: inhibitors; 300,000 compounds, 1.8% hits; AID 540276; calls by dose curve; tested in HEK293 cells
HCV inh – HCV inhibition; Huh7.5.1 HCVcc-Cre infection, luciferase reporter, 44 h; Potency, µM (top dose mostly 41.8 µM), most hits filed as inhibitors; 340,000 compounds, 3.4% hits; AID 651820; active means well fitted inhibition curve with a large enough effect; inconclusive means small, poorly fitted or top-dose-only effect, or another doubt; inactive means no such curve, though single readings can be large or run the other way
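Reporter virus HCVcc-Cre (~0.5 moi) infects cells exposed to compound; seeding density 1,000 cells/well with 4 h settling beforehand. Luminescence, 15 sec read, taken 44 h post-infection following a 15 min RT substrate incubation.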
FMDV antiviral – foot and mouth disease virus antiviral activity; FMDV antiviral cell-based qHTS; Potency, µM (series often up to 57.9 µM), actives largely listed as inhibitors; 410,000 compounds, 1.2% hits; AID 1159524; calls by dose curve; tested in HEK293T cells; further: read-out not given here; nearly all actives have a fitted effect of over 45% in size
HCMV antiviral – inhibitors of human cytomegalovirus; HFF cells, HCMV-luciferase reporter, 72 h; hits give low values; 410,000 compounds, 4.5% hits; AID 1259415; activity change, negative = inhibition, % at 57.5 µM; in the data active means activity change below about -60%; inconclusive means no clear call, values can overlap the other calls; inactive means above about -39%
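Two-dose cell screen: HFF monolayers treated with compounds and infected with luciferase-expressing HCMV at 1 PFU/cell, 72 h at 37C, then lysed for luciferase measurement.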
LASV entry inh – inhibitors of Lassa virus binding or cell entry; Lassa virus pseudotype entry inhibition, cell reporter; Potency, µM (highest dose often 37.9 µM), actives largely listed as inhibitors; 300,000 compounds, 1.2% hits; calls by dose curve; tested in HEK293 cells; further: nearly all actives have a fitted effect of over 50% in size
Each line names hits and unclear results; the compound was inactive in the other large screens. Compounds with a hit are over-represented: about 7.9% of the library has one in this group of screens.

CC(=O)Nc1ccc(NC(=O)C(C)OC(=O)c2cccs2)cc1 (configuration not stated)	none
CCOc1ccc(C2CC(=O)Nc3nc(SCc4ccccc4C)[nH]c(=O)c32)cc1OC (configuration not stated)	HCMV antiviral -102 (no result: HCV inh)
COc1ccc(NC(=O)C2CCN(C(=O)c3sc4nc[nH]c(=O)c4c3C)CC2)cc1Cl	none (no result: Marburg entry inh, HCV inh)
CCCSCCCNC(=O)C1CCN(c2nn3cc(-c4ccc(F)cc4)nc3s2)CC1	none (no result: Marburg entry inh, HCV inh)
CCN(CC)c1ccc(C(=O)OCC(=O)Nc2ccccc2-c2ccccc2)cc1	Marburg entry inh inconclusive, HCV inh 8.9µM, FMDV antiviral 18µM, LASV entry inh inconclusive
COc1ccccc1C(CNC(=O)CNC(=O)c1ccccc1Cl)N1CCCC1 (configuration not stated)	HCMV antiviral -101 (no result: Marburg entry inh, LASV entry inh)
O=S(=O)(c1ccccc1)N1CCN(C(=S)NCCc2ccccc2)CC1	HCMV antiviral -72.3
COC(=O)c1ccc(NC(=O)CSc2nc3cc4ccccc4cc3[nH]2)cc1	Marburg entry inh inconclusive (no result: HCV inh)
COc1ccc(OCc2nnc(SC3CCOC3=O)n2-c2ccccc2)cc1 (configuration not stated)	none (no result: FMDV antiviral)
O=C(Nc1ccc(Cl)cc1)Nc1nnc(SCc2ccc(Cl)cc2)s1	FMDV antiviral inconclusive (no result: Marburg entry inh, LASV entry inh)
CCOC(=O)c1c(-n2c(C)cc(C=C3C(=O)NC(=S)NC3=O)c2C)sc2c1CCCC2	HCV inh inconclusive, FMDV antiviral 10µM (no result: HCMV antiviral, LASV entry inh)
COc1ccc(CN2CCN(Cc3ccc4ccccc4c3)CC2)cc1OC	Marburg entry inh inconclusive, HCV inh inconclusive, FMDV antiviral inconclusive, HCMV antiviral -64.9, LASV entry inh inconclusive
CC1(c2ccccc2)CC(C)(C)N(C(=O)C2CCCO2)c2ccccc21 (configuration not stated)	Marburg entry inh 18µM, HCV inh inconclusive (no result: FMDV antiviral)
Cc1cc(-c2csc(NC(=O)c3ccc(C#N)cc3)n2)c(C)n1Cc1ccccc1	Marburg entry inh inconclusive, HCV inh inconclusive, HCMV antiviral inconclusive
c1ccc(CCNc2ncnc3scc(C4COc5ccccc5O4)c23)cc1 (configuration not stated)	HCV inh 12.6µM, FMDV antiviral 28.2µM, HCMV antiviral -84.5
CC(C)c1ccc(N=Nc2c(O)[nH]c(=O)[nH]c2=O)cc1	none (no result: Marburg entry inh, LASV entry inh)
Fc1ccc(-c2nnc(NC3=NCCCCC3)o2)cc1	Marburg entry inh inconclusive, FMDV antiviral 10µM, HCMV antiviral -82.9, LASV entry inh 1µM
COc1cccc(-c2ccnc(-n3ncc(C(=O)NCC(C)(C)CN(C)C)c3C)n2)c1	none (no result: Marburg entry inh, HCV inh, HCMV antiviral, LASV entry inh)
COc1ccc(-c2ccc(SCc3cccnc3)nn2)cc1OC	HCV inh inconclusive, HCMV antiviral -62.6 (no result: Marburg entry inh, LASV entry inh)
Cn1c(=O)c2c(nc(Br)n2CC(=O)C23CC4CC(CC(C4)C2)C3)n(C)c1=O	Marburg entry inh 18.3µM, HCV inh inconclusive, FMDV antiviral inconclusive, LASV entry inh inconclusive
CCN(CC)CCCNC(=O)c1cc2nc3c(c(C(F)(F)F)n2n1)CCc1ccccc1-3	Marburg entry inh inconclusive, HCV inh 1.58µM, HCMV antiviral inconclusive
Cc1cc2c(cc1C)NC(CC(=O)Nc1cccc(C)c1C)C(=O)N2 (configuration not stated)	none (no result: Marburg entry inh, HCV inh)
C=C1C[C@@]2(C)CCCC3=CC(=O)C=C[C@@]32c2ccc(OC)c(OC)c21	none (no result: Marburg entry inh, HCV inh, FMDV antiviral, LASV entry inh)
O=C(CN(CC1CCCO1)C(=O)c1nsc(Cl)c1Cl)NC1CCCC1 (configuration not stated)	HCMV antiviral -66
O=C(c1ccc2c(Cl)c3c(nc2c1)CCCC3)N1CCC(N2CCCCC2)CC1	Marburg entry inh 4.6µM, HCV inh inconclusive, HCMV antiviral -60, LASV entry inh inconclusive
Cc1ccc(Nc2nc3ccccc3c(=O)s2)cc1C	HCMV antiviral -73.0
Cc1ccc(S(=O)(=O)N2C[C@H]3C(=O)C[C@@H](c4ccc(Cl)cc4)N(S(=O)(=O)c4ccc(C)cc4)[C@H]3C[C@H]2c2ccccc2)cc1	none (no result: Marburg entry inh, HCV inh, LASV entry inh)
O=C(c1nnnn1-c1ccc(Br)cc1)C1CC1	none (no result: Marburg entry inh, HCV inh, FMDV antiviral, LASV entry inh)
C#CCN(C[C@@H]1[C@@H](OC(=O)NCc2ccccc2F)[C@@H](OC(=O)NCc2ccccc2F)Cn2c(=O)n(CCCCCC)c(=O)n21)S(=O)(=O)c1ccc(C)cc1	none (no result: Marburg entry inh, HCV inh, LASV entry inh)
COc1cc(Br)cc(CN2CCN(c3ncccn3)CC2)c1O	none (no result: Marburg entry inh, LASV entry inh)
O=C(NCc1ccc(F)cc1)c1cc(C2CCCCN2C(=O)c2ccc(Cl)cc2)on1 (configuration not stated)	FMDV antiviral inconclusive (no result: Marburg entry inh, HCV inh, LASV entry inh)
O=C(Nc1ccccc1N1CCOCC1)c1cccc2c(Br)cccc12	HCV inh 5.6µM, HCMV antiviral inconclusive (no result: Marburg entry inh, LASV entry inh)

Source: PubChem (National Center for Advancing Translational Sciences (NCATS))
